High-throughput results: PubChem, National Center for Advancing Translational Sciences (NCATS)
Hits are enriched below; roughly 6.5% of the tested compounds scored in any of these assays.
HT1080 IDH1KD tx = toxicity to HT-1080 IDH1 knockdown cells (counter line); HT-1080 IDH1 knockdown viability, ATP luminescence, 48 h; Potency, µM (doses to about 46.1 µM), without a hit: at the top dose activity, negative = toxicity, most hits filed as cytotoxic; hit rate 2% among 360,000; AID 686971;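 also: potency is read from the fitted curve at half-maximal effect; 0% = DMSO wells and -100% = cell-free medium wells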
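Cytotoxicity counter-line: IDH1KD HT-1080, 48 h, CellTiter-Glo. Curves classed by r2, magnitude and activity.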
TGFb inhibitor = blocks TGF-b signaling; Potency, µM (highest dose often 46.1 µM), for the others: at the highest dose activity, negative = inhibition, hits mostly inhibitors; HepG2 CAGA-GFP TGF-b/SMAD3 reporter, GFP fluorescence, 18 h; TGF-beta stimulated, 500 pg/mL final; hit rate 1.2% among 410,000; also: potency is read from the fitted curve at half-maximal effect; % is scaled to controls: 0 for no effect and ±100 for the full control effect; nearly all actives have a fitted effect of over 65% in size
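HEPG2 CAGA-GFP, 1000 cells/well; 2 h settle, 37 C; cpd via pin tool; TGF-b 500 pg/mL final; 18 h, 37 C; GFP imaging ex488/em500-530; %Activity normalised to -TGF-b and +DMSO controls; CRC fit, curve class.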
IL1B secr inh = inhibitors of inflammasome signaling (IL-1 beta secretion). activity change, % at 57.5 µM. THP-1 LPS/ATP IL-1B secretion, AlphaLISA, 16 h; stronger effect = lower value. AID 743279. hit rate 4.7% among 360,000; in the data active = activity change below about -50%; inconclusive = mostly about -30% to -49%; also: % is scaled to controls: 0 for no effect and ±100 for the full control effect
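Secreted IL-1B measured by AlphaLISA bead assay after 16 h compound exposure of THP-1 cells; compounds (final up to 57.5 uM) added 1 h before LPS (250 ng/mL) and ATP (1.25 mM) stimulation; lower signal means less secretion.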
HepG2 tox = counter-screen for TGF-b inhibitors: cytotoxicity in HepG2 cells | hit rate 0.76% among 410,000 | HepG2 CAGA-GFP viability, ATP luminescence, 18 h | Potency, µM (titrated, usually from 46.1 µM), inactives show at the top dose activity change, negative = cytotoxicity, most hits filed as cytotoxic; also: potency is read from the fitted curve at half-maximal effect
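CellTiter-Glo luminescence gave cytotoxicity after 18 hours at 37 degrees C. The cells were HepG2 CAGA-GFP in 1% FBS DMEM, stimulated with 500 pg/mL TGF-beta after compound addition. %Activity was normalised to no-cell wells (complete cell-killing) and DMSO (no toxicity), and curves were fitted and classified.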
Giardia killer = kills Giardia lamblia; activity change, % at 7.66 µM, hits read low; AID 540267; hit rate 0.15% among 340,000; Giardia lamblia trophozoite viability; in the data active = activity change below about -80%; inconclusive = between about -30% and that limit;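 also: parasites exposed to compound for two days anaerobically before the ATP read; % is scaled to controls: 0 for no effect and ±100 for the full control effect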
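Viability, read as ATP luminescence: trophozoites at 100 cells/well, compound added, 48 hrs anaerobic at 37 deg C, then 15-30 min room-temperature development before reading.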
HT1080-NT tox = kills 2HG-producing HT-1080-NT fibrosarcoma cells | hit rate 1.6% among 360,000 | Potency, µM (doses to about 46.1 µM), inactives show at the highest dose activity, negative = less viability, usual class: cytotoxic | AID 686970 | HT-1080-NT fibrosarcoma viability, CellTiter-Glo ATP luminescence, 48 h;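 also: NT is the 2HG producing partner of a matched IDH1 knockdown line; potency is read from the fitted curve at half-maximal effect; 0% = DMSO-treated cells and -100% = media-only wells without cells; nearly all actives have a fitted effect of over 55% in size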
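A 48-hour cytotoxicity screen used HT-1080-NT cells plated 2 hours before compound delivery. ATP-based CellTiter-Glo luminescence measured viability, normalized to DMSO and no-cell controls.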
Active calls of the source: *. Unless noted, calls follow the shape of the dose curve; as a rule, active = well fitted curve in the direction sought with a large enough effect; inconclusive = small, poorly fitted or top-dose-only effect, or another doubt; inactive = no such curve, though single readings can be large; an effect the other way counts as inactive or inconclusive.

For O=C(N/N=C/c1ccc2c(c1)OCO2)c1cccc(NC(=O)c2ccccc2Cl)c1 the results were HT1080 IDH1KD tx 8.2µM*, TGFb inhibitor -20%, IL1B secr inh 70, HepG2 tox -19%, Giardia killer 25 and HT1080-NT tox 12µM*.
CCOC(=O)c1ccc(NC(=O)c2nc[nH]c2C(=O)N[C@@H](Cc2ccccc2)C(=O)OC(C)(C)C)cc1 was read as HT1080 IDH1KD tx 3%, TGFb inhibitor inconclusive, IL1B secr inh -73*, HepG2 tox -52%, Giardia killer -15 and HT1080-NT tox -6%.
For COCc1ccc(CN2CCCCC2C(=O)Nc2ccc(Oc3ccccc3)nc2)o1 (stereo unspecified) the results were HT1080 IDH1KD tx -2%, TGFb inhibitor -2%, IL1B secr inh 1, HepG2 tox 27%, Giardia killer 7 and HT1080-NT tox 5%.
For CCC(=O)N1CCN(c2ccc(NC(=S)NC(=O)c3ccc(OC)c([N+](=O)[O-])c3)cc2)CC1 the results were HT1080 IDH1KD tx -1%, TGFb inhibitor -1%, IL1B secr inh -10, HepG2 tox -18%, Giardia killer -2 and HT1080-NT tox -4%.
`Cc1ccc(C(=O)NCCOc2cccc(C)c2)cc1` gave HT1080 IDH1KD tx -1%, TGFb inhibitor 0%, IL1B secr inh -20, HepG2 tox -22%, Giardia killer -25 and HT1080-NT tox 1%.
Screening CCOc1ccc(N(C)C(=O)c2oc(=O)c3ccccc3c2-c2ccccc2)cc1 returned TGFb inhibitor 16µM* and HepG2 tox -31%.
Screening CCNc1ccc(C(=O)NN=C2CCCC2)cc1[N+](=O)[O-] returned HT1080 IDH1KD tx inconclusive, TGFb inhibitor 0%, IL1B secr inh 15, HepG2 tox -5%, Giardia killer 6 and HT1080-NT tox inconclusive.
Screening O=C(O)COc1ccccc1/C=N/n1c(C2CCCCC2)n[nH]c1=S returned HT1080 IDH1KD tx 0%, TGFb inhibitor -14%, IL1B secr inh 4, HepG2 tox 3%, Giardia killer -4 and HT1080-NT tox 4%.
Screening Cc1ccc2c(c1)C(=O)C(=O)N2CCOc1ccccc1 returned HT1080 IDH1KD tx 21µM*, TGFb inhibitor inconclusive, IL1B secr inh -2, HepG2 tox -9%, Giardia killer 4 and HT1080-NT tox 7.3µM*.
Screening CC(C)CN=c1cc(-c2ccccc2)oc2ccc(Cl)cc12 returned HT1080 IDH1KD tx inconclusive, TGFb inhibitor inconclusive, IL1B secr inh -27, HepG2 tox -19%, Giardia killer -8 and HT1080-NT tox inconclusive.
Screening CC1(C)CC(=O)C2=C(C1)OC(=O)C2(NC(=O)c1cccs1)C(F)(F)F (stereo unspecified) returned HT1080 IDH1KD tx 6%, TGFb inhibitor 17%, IL1B secr inh 1, HepG2 tox 0%, Giardia killer -10 and HT1080-NT tox 0%.
`Cc1ccc(OCCN2CCC2(C)C(=O)Nc2ccc3c(c2)OCCO3)cc1` (stereo unspecified) gave HT1080 IDH1KD tx -20%, TGFb inhibitor inconclusive, IL1B secr inh -110*, HepG2 tox -35% and HT1080-NT tox -15%.
COc1cc(C(=O)OCCc2cc3ccccc3c(=O)o2)cc(OC)c1OC was read as HT1080 IDH1KD tx 7.3µM*, TGFb inhibitor 3%, IL1B secr inh 56, HepG2 tox -13%, Giardia killer -2 and HT1080-NT tox 8.2µM*.
For COc1cccc(-c2cccc(NC(=O)C3CCN(Cc4nccs4)CC3)c2)c1 the results were HT1080 IDH1KD tx 6%, TGFb inhibitor -11%, IL1B secr inh 2, HepG2 tox 4%, Giardia killer -19 and HT1080-NT tox 3%.
`CN(C)c1ccc(/C=C/c2c[n+](C)cc3ccccc23)cc1` gave TGFb inhibitor 13µM* and HepG2 tox -25%.
For O=C(COC(=O)c1cncc(Br)c1)NCc1ccc(Cl)cc1 the results were HT1080 IDH1KD tx 9%, TGFb inhibitor -1%, IL1B secr inh 0, HepG2 tox -1%, Giardia killer 3 and HT1080-NT tox 8%.
For O=C1NC2(CCCCC2)CO1 the results were HT1080 IDH1KD tx 14%, TGFb inhibitor -20%, IL1B secr inh 45, HepG2 tox -3%, Giardia killer 8 and HT1080-NT tox 20%.
For Nc1ncc(-c2ccc(F)cc2)nc1N1CCN(CCO)CC1 the results were HT1080 IDH1KD tx 29%, TGFb inhibitor 26%, IL1B secr inh -9, HepG2 tox -8% and HT1080-NT tox 1%.
Screening CC(C)c1csc(CN2CCC(CO)(Cc3cccc(F)c3)CC2)n1 returned HT1080 IDH1KD tx -14%, TGFb inhibitor 1%, IL1B secr inh -59*, HepG2 tox -2%, Giardia killer inconclusive and HT1080-NT tox 0%.
Screening Cc1ccc(/C=C/C(=O)c2cc(Br)ccc2OC(=O)c2ccco2)cc1 returned HT1080 IDH1KD tx inconclusive, TGFb inhibitor -14%, IL1B secr inh -14, HepG2 tox 11µM*, Giardia killer 2 and HT1080-NT tox inconclusive.
For CCC(C)NC(=O)c1c(N)n(/N=C/c2cccnc2)c2nc3ccccc3nc12 (stereo unspecified) the results were HT1080 IDH1KD tx inconclusive, TGFb inhibitor 12%, IL1B secr inh -59*, HepG2 tox -12%, Giardia killer -7 and HT1080-NT tox inconclusive.
For O=C(C[n+]1cccc(CNC(=O)c2ccc(OC(F)F)cc2)c1)c1ccccc1 the results were HT1080 IDH1KD tx 11%, TGFb inhibitor -2%, IL1B secr inh -91*, HepG2 tox -14%, Giardia killer -17 and HT1080-NT tox -4%.
`COc1ccc2nc(SCCOC(=O)Nc3ccc(Cl)cc3)nc(C)c2c1` gave HT1080 IDH1KD tx -22%, TGFb inhibitor inconclusive, IL1B secr inh 19, HepG2 tox 4%, Giardia killer 0 and HT1080-NT tox -8%.
Screening CC(C)Nc1cc(C(C)(C)C)nc2c(-c3ccccc3)cnn12 returned HT1080 IDH1KD tx inconclusive, TGFb inhibitor inconclusive, IL1B secr inh -70*, HepG2 tox -24%, Giardia killer -19 and HT1080-NT tox inconclusive.
`O=C(Nc1ccc(N2CCCC2)c(Cl)c1)c1ccc([N+](=O)[O-])o1` gave HT1080 IDH1KD tx 5.8µM*, TGFb inhibitor inconclusive, IL1B secr inh -109*, HepG2 tox -79%, Giardia killer inconclusive and HT1080-NT tox 5.8µM*.
Screening COCCCNC(=O)C[C@H]1C[C@H](C(=O)N2CCCCC2)[C@@]2(CCc3ccccc3)c3[nH]c4cc(-c5ccco5)ccc4c3CCN2C1=O returned HT1080 IDH1KD tx inconclusive, TGFb inhibitor inconclusive, IL1B secr inh inconclusive, HepG2 tox -1%, Giardia killer -2 and HT1080-NT tox -22%.
